According to PubChem BioAssay:
Activity calls are given as the source filed them. Unless noted, no rule for the calls is given here.

Columns and labels:
[1] = compounds binding Alexa647 anti-His antibody – biochemical, small-molecule microarray, 635 nm fluorescence, artefact control for SMM control protein annotation, primary screen (AID 1128); conditions: higher = more signal;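 also: score merges feature fluorescence with signal-to-noise for each printed compound spot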
[2] = tested on: Human papillomavirus type 1a E7 protein (residues 1-88); assay: HPV1a E7 small-molecule binders, primary screen, biochemical, small-molecule microarray, residues 1-88, 635 nm (AID 1129); conditions: small-molecule microarray binding, fluorescence 635 nm; higher = more signal
[3] = molecular target: Focal adhesion kinase 1 (Homo sapiens) (UniProt Q05397); assay: PTK2 protein binding on printed compound slides – biochemical, small-molecule microarray, 635/667 nm fluorescence, BSA, DTT, primary screen (AID 1130); conditions: 635 nm fluorescence, higher = more signal;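 also: composite of spot emission at 667 nm and signal to noise over triplicate slides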
Focal adhesion kinase 1 (Homo sapiens), sequence (Q05397 whole entry, looked up): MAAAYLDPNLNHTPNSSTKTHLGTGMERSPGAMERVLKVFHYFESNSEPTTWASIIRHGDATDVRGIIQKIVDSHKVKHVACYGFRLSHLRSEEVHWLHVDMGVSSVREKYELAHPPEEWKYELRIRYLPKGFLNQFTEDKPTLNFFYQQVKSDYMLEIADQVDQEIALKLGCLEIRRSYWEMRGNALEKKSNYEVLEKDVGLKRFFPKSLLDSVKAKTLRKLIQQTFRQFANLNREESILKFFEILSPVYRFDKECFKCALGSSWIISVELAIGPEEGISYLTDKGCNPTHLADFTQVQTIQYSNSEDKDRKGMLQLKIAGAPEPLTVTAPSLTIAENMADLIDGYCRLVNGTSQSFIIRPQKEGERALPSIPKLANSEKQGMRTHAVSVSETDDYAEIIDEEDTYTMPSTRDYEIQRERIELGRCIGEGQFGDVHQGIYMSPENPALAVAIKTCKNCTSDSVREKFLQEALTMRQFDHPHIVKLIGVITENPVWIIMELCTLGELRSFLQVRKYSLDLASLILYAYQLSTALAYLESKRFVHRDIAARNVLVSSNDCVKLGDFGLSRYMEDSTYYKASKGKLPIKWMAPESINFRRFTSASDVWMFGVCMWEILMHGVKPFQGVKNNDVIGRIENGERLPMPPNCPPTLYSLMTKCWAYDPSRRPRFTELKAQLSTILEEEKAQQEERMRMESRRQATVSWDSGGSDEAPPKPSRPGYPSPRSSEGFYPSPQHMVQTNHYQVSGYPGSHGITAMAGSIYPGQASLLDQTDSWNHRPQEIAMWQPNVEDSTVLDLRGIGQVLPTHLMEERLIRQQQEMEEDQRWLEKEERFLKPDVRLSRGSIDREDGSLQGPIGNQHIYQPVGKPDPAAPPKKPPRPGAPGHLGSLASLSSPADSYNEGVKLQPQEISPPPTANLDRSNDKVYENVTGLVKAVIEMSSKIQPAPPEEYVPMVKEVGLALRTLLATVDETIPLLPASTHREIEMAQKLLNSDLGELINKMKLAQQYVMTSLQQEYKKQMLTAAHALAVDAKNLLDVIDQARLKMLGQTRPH

[4] = tested on: Fibrinogen (Alexa647-labelled); assay: Alexa647-fibrinogen binding to printed small molecules – biochemical, small-molecule microarray, 635/667 nm fluorescence, artefact control for SMM control-protein annotation, profiling panel (AID 1131); conditions: fibrinogen-A647 binding fluorescence, higher = more signal;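 also: z-score merges 667 nm fluorescence with per-spot signal-to-noise over triplicate slides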
[5] = molecular target: Follistatin (Homo sapiens) (UniProt P19883); assay: FST protein binding to printed compounds – biochemical, small-molecule microarray, 635/667 nm fluorescence, primary screen (AID 1132); conditions: 635 nm fluorescence, higher = more signal
Follistatin (Homo sapiens), sequence (P19883 whole entry, looked up): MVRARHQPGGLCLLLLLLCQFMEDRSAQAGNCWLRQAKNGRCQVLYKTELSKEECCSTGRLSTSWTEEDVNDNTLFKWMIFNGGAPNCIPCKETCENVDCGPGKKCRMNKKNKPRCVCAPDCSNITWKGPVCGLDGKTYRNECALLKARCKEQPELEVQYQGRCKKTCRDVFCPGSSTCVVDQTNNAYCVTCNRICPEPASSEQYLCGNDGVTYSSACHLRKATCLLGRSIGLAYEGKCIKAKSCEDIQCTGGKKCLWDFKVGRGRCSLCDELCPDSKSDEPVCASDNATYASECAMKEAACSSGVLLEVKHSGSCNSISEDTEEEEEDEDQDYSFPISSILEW

[6] = molecular target: Fibroblast growth factor 2 (Homo sapiens) (UniProt P09038); assay: basic fibroblast growth factor binding to printed compounds – biochemical, small-molecule microarray, 635/667 nm fluorescence, primary screen (AID 1133); conditions: FGF2, fluorescence 635/667, higher = more signal
Fibroblast growth factor 2 (Homo sapiens), sequence (P09038 whole entry, looked up): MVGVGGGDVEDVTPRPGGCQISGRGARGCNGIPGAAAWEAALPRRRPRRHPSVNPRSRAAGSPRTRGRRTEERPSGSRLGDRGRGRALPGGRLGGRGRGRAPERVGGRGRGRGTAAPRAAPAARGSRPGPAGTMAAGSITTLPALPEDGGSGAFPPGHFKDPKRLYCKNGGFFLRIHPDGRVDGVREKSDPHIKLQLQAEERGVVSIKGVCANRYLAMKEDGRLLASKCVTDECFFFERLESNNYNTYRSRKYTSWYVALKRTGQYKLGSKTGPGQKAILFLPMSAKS

[7] = JC-1 mitochondrial potential readout, lung cancer cells – cell-based, A549, JC-1 fluorescence, basal, 24 h, 100 nL, profiling panel (AID 1138); conditions: higher = more signal;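 also: A549 lung adenocarcinoma cells under basal conditions with no added stimulus; test concentration not given here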
Lefty1 = Lefty1 protein binding to printed compounds – biochemical, small-molecule microarray, 635/667 nm fluorescence, primary screen (AID 1139); conditions: fluorescence 635/667, higher = more signal
[8] = tested on: wheat germ agglutinin (Triticum aestivum), Alexa647-labelled; assay: Alexa647-WGA lectin binding to printed small molecules – biochemical, small-molecule microarray, 635/667 nm fluorescence, artefact control for SMM control-protein annotation, profiling panel (AID 1140); conditions: WGA-A647 binding, 635 nm fluorescence, higher = more signal;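 also: score merges 667 nm feature emission with signal to noise over triplicate slides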
[9] = molecular target: Luciferin 4-monooxygenase (Photinus pyralis) (UniProt P08659); assay: inhibition of purified Photinus pyralis luciferase – biochemical, luminescence, purified enzyme, 2006 set, primary screen (AID 1141); conditions: purified firefly luciferase, SteadyGlo luminescence, 30 min; higher = more signal, called active from +8 up or from −8 down;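 also: cell-free assay with purified firefly luciferase at 100 ng per well in PBS; test concentration not given here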
Luciferin 4-monooxygenase (Photinus pyralis), sequence (P08659 whole entry, looked up): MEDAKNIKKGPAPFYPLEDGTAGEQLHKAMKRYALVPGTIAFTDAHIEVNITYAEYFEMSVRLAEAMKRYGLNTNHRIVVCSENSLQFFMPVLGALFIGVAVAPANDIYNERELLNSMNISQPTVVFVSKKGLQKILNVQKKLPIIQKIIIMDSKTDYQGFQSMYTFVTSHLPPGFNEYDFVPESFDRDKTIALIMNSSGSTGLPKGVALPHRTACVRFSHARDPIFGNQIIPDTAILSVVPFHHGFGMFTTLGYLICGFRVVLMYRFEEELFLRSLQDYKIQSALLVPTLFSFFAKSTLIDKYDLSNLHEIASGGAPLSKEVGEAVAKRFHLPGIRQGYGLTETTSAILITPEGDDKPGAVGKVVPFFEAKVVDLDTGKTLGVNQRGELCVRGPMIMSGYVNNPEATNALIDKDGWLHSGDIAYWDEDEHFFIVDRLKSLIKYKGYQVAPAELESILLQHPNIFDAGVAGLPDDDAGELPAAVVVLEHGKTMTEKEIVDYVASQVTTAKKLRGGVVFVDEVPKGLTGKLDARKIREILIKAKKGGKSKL

[10] = tested on: Wnt5a (protein binding on small-molecule microarray); assay: small molecules binding Wnt5a protein – biophysical, small-molecule microarray, 635/667 nm fluorescence, primary screen (AID 1142); conditions: 635 nm fluorescence, higher = more signal;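 also: fluorescence read at 667 nm with signal to noise per printed feature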
[11] = ATP-based viability of Huh7 replicon cells – cell-based, CellTiter-Glo luminescence, basal, 48 h, cytotoxicity control for HCV replication inhibitor project, primary screen (AID 1143); conditions: higher = more signal, called active from +8 up or from −8 down;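 also: Huh7 hepatoma cells carrying a hepatitis C replication reporter with no stimulus; test concentration not given here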
[12] = Pseudomonas biofilm growth suppression – PAO1 strain, BacTiter-Glo luminescence, LB-PBS, primary screen (AID 1144); conditions: P. aeruginosa PAO1 biofilm, 12 h, higher = more signal
[13] = basal CRE-LacZ reporter activity in PC12 – cell-based, unstimulated, primary screen (AID 1145); conditions: no forskolin, luminescence, 4.5 h, higher = more signal, called active from +8 up or from −8 down
[14] = forskolin-driven CRE-LacZ activity in PC12 – cell-based, CRE-LacZ reporter, forskolin-stimulated, primary screen (AID 1146); conditions: luminescence, 4.5 h, higher = more signal, called active from +8 up or from −8 down;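 also: PC12 cells with 6xCRE LacZ reporter stimulated by forskolin 10 µM; beta-galactosidase reporter signal reflecting CREB driven transcription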
[15] = molecular target: Streptavidin (Streptomyces avidinii) (UniProt P22629); assay: compounds binding control protein streptavidin – biophysical, small-molecule microarray, 635/667 nm fluorescence, artefact control for SMM compound annotation, primary screen (AID 1147); conditions: higher = more signal;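 also: signal reflects streptavidin binding to arrayed compounds as a control protein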
Streptavidin (Streptomyces avidinii), sequence (P22629 whole entry, looked up): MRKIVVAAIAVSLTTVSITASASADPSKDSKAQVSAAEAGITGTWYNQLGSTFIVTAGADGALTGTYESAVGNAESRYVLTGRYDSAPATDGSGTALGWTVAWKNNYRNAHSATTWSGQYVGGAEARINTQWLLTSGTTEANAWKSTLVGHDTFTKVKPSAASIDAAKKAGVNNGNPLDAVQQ

[16] = probe aInhba binding on compound microarray – biochemical, small-molecule microarray, 635/667 nm fluorescence, primary screen (AID 1148); conditions: higher = more signal;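 also: score merges 667nm spot fluorescence with signal-to-noise for antibody binding to printed compounds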
Torsin-1A (Homo sapiens) [17] = molecular target: Torsin-1A (Homo sapiens) (UniProt O14656); assay: TOR1A wild-type binding on microarray – cell lysate, small-molecule microarray, lysate, 635/667 nm, primary screen (AID 1149); conditions: COS7 hTOR1A-WT lysate, 635 nm fluorescence, higher = more signal
Torsin-1A (Homo sapiens), sequence (O14656 whole entry, looked up): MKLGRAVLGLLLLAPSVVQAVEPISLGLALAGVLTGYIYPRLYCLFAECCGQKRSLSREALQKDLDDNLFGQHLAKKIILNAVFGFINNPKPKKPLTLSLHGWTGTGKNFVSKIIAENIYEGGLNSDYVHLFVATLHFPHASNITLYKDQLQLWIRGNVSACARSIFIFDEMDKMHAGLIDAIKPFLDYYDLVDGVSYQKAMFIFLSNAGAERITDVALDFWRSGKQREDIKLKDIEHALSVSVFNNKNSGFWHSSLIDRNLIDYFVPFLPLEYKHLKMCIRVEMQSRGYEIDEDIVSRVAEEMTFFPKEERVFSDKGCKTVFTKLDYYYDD

Torsin-1A (Homo sapiens) [18] = molecular target: Torsin-1A (Homo sapiens) (UniProt O14656); assay: torsin A mutant lysate binding on microarrays – cell lysate, small-molecule microarray, COS7 lysate, 635/667 nm fluorescence, primary screen (AID 1150); conditions: COS7 hTOR1A mutant lysate, 635 nm fluorescence, higher = more signal;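 also: score pools 667 nm emission and signal to noise measuring lysate protein binding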
[19] = tested on: Sonic hedgehog protein (Shh); assay: Sonic hedgehog microarray binding compounds – biochemical, small-molecule microarray, 635/667 nm fluorescence, primary screen (AID 1151); conditions: 635 nm fluorescence, higher = more signal;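 also: Shh protein binding to compounds spotted on small-molecule microarray slides; score combines spot fluorescence intensity with signal-to-noise across triplicate slides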

SMILES | composite z-score [1] | composite z-score [2] | composite z-score [3] | composite z-score [4] | composite z-score [5] | composite z-score [6] | z-score [7] | composite z-score (Lefty1) | composite z-score [8] | z-score [9] | composite z-score [10] | z-score [11] | z-score [12] | z-score [13] | z-score [14] | composite z-score [15] | composite z-score [16] | composite z-score (Torsin-1A (Homo sapiens) [17]) | composite z-score (Torsin-1A (Homo sapiens) [18]) | composite z-score [19]
CC(=O)OC[C@H]1O[C@H](CC=NOC(C)CN2CCCc3nc(C)c(C)cc32)C=C[C@@H]1OC(C)=O (stereo not given in full) | 1.42 | 0.507 | 0.246 | 0.145 | 0.803 | 0.684 | -0.221 | 0.947 | -0.0862 | 0.767 (inactive) | 0.417 | 0.169 (inactive) | 0.649 (inactive) | -0.961 (inactive) | 0.0009 (inactive) | -0.0656 | -0.0221 | 1.19 | -0.0919 | 1.1
O=C1CCCC=C1C(O)C1CCCCC1 (stereo not given) | -0.481 | -0.568 | -0.365 | -0.206 | 0.316 | -0.297 | 0.168 | 0.562 | -0.0135 | -0.376 (inactive) | -0.028 | 0.869 (inactive) | 0.993 (inactive) | 0.198 (inactive) | 0.85 (inactive) | -0.234 | -0.122 | -0.19 | 0.44 | 0.628
COC(=O)[C@H](C)NC(=O)CCC1CC(OC(=O)NCCc2ccc(F)cc2)CC2(CCCC(COC(=O)NCc3ccccc3)O2)O1 (stereo not given in full) | 0.36 | 0.775 | 0.0965 | 0.911 | 0.913 | 1.13 | 0.708 | 0.875 | 0.0915 | 0.835 (inactive) | 0.101 | -0.455 (inactive) | -0.035 (inactive) | 0.199 (inactive) | 0.833 (inactive) | 0.848 | -0.0209 | 0.257 | 0.477 | 1.25
CC(C)=NOC[C@@H](O)[C@H]1O[C@@H]2OC(C)(C)O[C@@H]2[C@H]1O | -0.0333 | 0.491 | 0.17 | 0.0104 | 0.464 | 0.57 | 0.225 | 0.507 | 0.0212 | -0.394 (inactive) | -0.297 | 0.605 (inactive) | 0.503 (inactive) | -0.473 (inactive) | -0.476 (inactive) | 1.23 | 0.333 | 1.34 | 0.0837 | 0.785
CON=C(C)CCN1CCCCc2nc(C)c(C)cc21 | 0.229 | -0.27 | 0.145 | 0.582 | 0.925 | 0.644 | 1.19 | 1.05 | 0.495 | -0.518 (inactive) | 0.0272 | 0.559 (inactive) | -0.0896 (inactive) | 0.397 (inactive) | 1.13 (inactive) | -0.0284 | -0.0131 | 1.5 | 0.816 | 0.936
C=CC[C@@H]1C=C[C@H](ON=C(C)CCN2CCCc3nc(C)c(C)cc32)[C@@H](CO)O1 | 0.229 | 0.736 | 0.817 | -0.355 | 1.25 | 1 | 0.289 | 1.16 | -0.205 | 0.949 (inactive) | 0.621 | -0.686 (inactive) | -0.0889 (inactive) | -0.0824 (inactive) | -0.299 (inactive) | 0.182 | 0.528 | 2.17 | 2.07 | 1.66
CC(C)=CCCC(C)=CCON=C1[C@H]2CCn3c(=O)n(-c4ccccc4)c(=O)n3[C@H]2[C@H](O)[C@@H]2O[C@H]12 | 0.645 | 1.14 | 0.274 | 0.712 | 1.19 | 0.765 | 0.334 | 0.808 | 0.505 | -0.416 (inactive) | 0.0694 | -1.7 (inactive) | -0.044 (inactive) | -0.473 (inactive) | -0.271 (inactive) | 1.07 | 0.0319 | 1.02 | 0.413 | 1.38
C=C(C)C(=O)OC[C@H]1CN2[C@@H](CC[C@@H](C)[C@@H]2c2ccc(Br)cc2)C(=O)O1 | 2.44 | 0.0456 | -0.174 | -0.613 | 0.489 | 0.108 | 0.47 | 0.264 | -0.034 | -2.88 (inactive) | -0.219 | 0.411 (inactive) | -0.694 (inactive) | -0.654 (inactive) | -0.777 (inactive) | 0.0906 | -0.154 | 0.334 | 0.0188 | 0.0827
CCOC(=O)[C@H](CC(C)C)NC(=O)CCC1CC(OC(=O)NCCc2ccc(F)cc2)CC2(CCCC(COC(=O)NCCOC)O2)O1 (stereo not given in full) | 0.917 | 1.04 | 0.318 | 0.416 | 0.839 | 1.18 | -0.382 | 0.955 | 0.829 | 0.958 (inactive) | 0.441 | -0.127 (inactive) | 0.045 (inactive) | 0.198 (inactive) | 0.0489 (inactive) | 0.581 | -0.215 | 0.441 | 0.259 | 1.53
C#CCCCON=C1[C@H]2CCn3c(=O)n(Cc4cc5c(cc4Cl)OCO5)c(=O)n3[C@H]2[C@H](O)[C@@H]2O[C@H]12 | 0.229 | 0.522 | -0.383 | 0.0676 | 0.751 | 0.486 | 0.146 | 0.748 | -0.232 | 0.303 (inactive) | 0.272 | 0.256 (inactive) | -0.55 (inactive) | -0.207 (inactive) | 0.959 (inactive) | 0.23 | -0.0375 | 0.0703 | 0.248 | 1.08
